In assay [1] the target is Eukaryotic translation initiation factor 3 subunit B (UniProt P55884). Put plainly: cross-linking mass spectrometry.
The next assay deals with Histone H2A type 2-B (UniProt Q8IUE6). Kind of assay: cross-linking mass spectrometry.
Assay [2] deals with Large ribosomal subunit protein eL6 (UniProt Q02878). Kind of assay: cross-linking mass spectrometry.
The target in assay [3] is Large ribosomal subunit protein eL8 (UniProt P62424). Put plainly: cross-linking mass spectrometry.
The next assay concerns the target Nucleolar protein 16 (UniProt Q9Y3C1). Kind of assay: cross-linking mass spectrometry.
Assay [4] concerns the target Large ribosomal subunit protein uL13 (UniProt P40429). Put plainly: cross-linking mass spectrometry.
Assay [5] deals with Large ribosomal subunit protein eL31 (UniProt P62899). Put plainly: cross-link between two proteins; cross-linking mass spectrometry.
In assay [6] the target is Large ribosomal subunit protein uL15 (UniProt P46776). Put plainly: cross-linking mass spectrometry.
In assay [7] the target is Large ribosomal subunit protein eL20 (UniProt Q02543). Kind of assay: cross-link between two proteins; cross-linking mass spectrometry.
The target in assay [8] is Small ribosomal subunit protein uS4 (UniProt P46781). Put plainly: cross-linking mass spectrometry.
Assay [9] concerns the target Small ribosomal subunit protein uS9 (UniProt P62249). Put plainly: cross-linking mass spectrometry.
Assay [10] deals with Large ribosomal subunit protein eL19 (UniProt P84098). Put plainly: cross-link between two proteins; cross-linking mass spectrometry.
The target of assay [11] is Large ribosomal subunit protein eL36 (UniProt Q9Y3U8). The description is as above.
Assay [12] has as its target Large ribosomal subunit protein eL43 (UniProt P61513). The assay is described as above.
Assay [13] addresses Small ribosomal subunit protein eS24 (UniProt P62847). Described as above.
The target in assay [14] is Small ribosomal subunit protein uS5 (UniProt P15880). Described as above.
Assay [15] deals with Small ribosomal subunit protein uS8 (UniProt P62244). The description is as above.

Experimental findings from publication PMC11447256 are described below.

Take “Small ribosomal subunit protein uS4, P46781”: the “listed as a hit” value in assay [1] is “yes”.

On to Histone H3.1, P68431, for which the “listed as a hit” value with Histone H2A type 2-B is listed as “yes”.

“Large ribosomal subunit protein uL30, P18124”: the “listed as a hit” value in assay [2] is recorded as “yes”.

Turning to “Large ribosomal subunit protein eL13, P26373”, the “listed as a hit” value (in assay [3]; in the assay with Nucleolar protein 16) was “yes” each time.

As for “Large ribosomal subunit protein uL3, P39023”, the “listed as a hit” value in [4] and in assay [5] was “yes” each time.

As for “Large ribosomal subunit protein uL16, P27635”, the “listed as a hit” value in assay [4] and in assay [6] was “yes” each time.

With “Large ribosomal subunit protein uL13, P40429”, the “listed as a hit” value in [6] and in assay [7] was “yes” in each case.

For the substance “Small ribosomal subunit protein uS3, P23396”, the “listed as a hit” value in [8] and in assay [9] was “yes” throughout.

On to “Large ribosomal subunit protein eL30, P62888”, for which the “listed as a hit” value in assay [10] is given as “yes”.

Take “Large ribosomal subunit protein eL43, P61513”: in assay [10], the “listed as a hit” value is reported as “yes”.

In the case of “Large ribosomal subunit protein uL1, P62906”, in assay [11], the “listed as a hit” value is “yes”.

Take “Large ribosomal subunit protein eL34, P49207”: the “listed as a hit” value in [12] is listed as “yes”.

With “Small ribosomal subunit protein uS17, P62280”, the “listed as a hit” value in assay [13] is “yes”.

For the substance “Small ribosomal subunit protein uS2, P08865”, the “listed as a hit” value in assay [14] is listed as “yes”.

For “Small ribosomal subunit protein uS5, P15880”, in assay [15], the “listed as a hit” value was “yes”.
